Data on 118 compounds can be found in ChEMBL document CHEMBL4513216, “Probing the Open Global Health Chemical Diversity Library for Multistage-Active Starting Points for Next-Generation Antimalarials” (ACS Infect Dis, 2020).

The whole screen tested about 69,000 compounds, of which about 8,600 (12%) showed an effect of 50% or more. Only a selection was taken, and strong results are over-represented in it overall.

The test has as its system Plasmodium berghei. In words: Screen against P. berghei liver stage (PbLuc), transformed with Luciferase, at 10uM. Type of test: functional, HepG2. To be noted: tested at 10 uM.
`CN(Cc1ccncc1)C(=O)NC1CCCN(c2ncccn2)C1` (stereo not drawn): the INHIBITION is 36.1%.
The same measure for `O=C(CN1CCOC(Cn2cccn2)C1)Nc1nncs1` (stereo not drawn): 41.2%; for `CCOC(=O)c1cnn(-c2cc(Oc3ccccc3)ncn2)c1N`: -10.9%.
For `Cc1cc(C(=O)N2CCC3(CC2)C(=O)N(C)CCN3CC(C)C)c(C)o1`, the INHIBITION is listed as 49.4%.
The same measure for `O=C(c1ccccc1)N1C[C@H]2CC[C@@H](C1)N(C(=O)CN1CCOCC1)C2`: 0.897%; for `COCC(=O)N1CCC(=O)N(C2CCCC2)Cc2ccccc21`: -20.1%.
The same measure for `c1cnc(N2CCOCC3(CCCN(Cc4cccs4)C3)C2)nc1` (stereo not drawn): 67.2%; for `O=C(c1ccc(Cl)cc1)N1CCC(N2CCCNC2=O)CC1`: 40.8%; for `CCOc1ccccc1C(C(=O)O)N(C)Cc1nnc(C)o1` (stereo not drawn): -0.614%.
As for `CC(=O)N1CC2(CCNCC2)c2cc(Cl)ccc21`, the figure is 14.9%.
With `NC(=O)c1ccc2c(c1)nc1n2CCN(Cc2ccco2)C1`, the INHIBITION is -7.9%.
For `CN(Cc1ccco1)C[C@H]1OC[C@@H]2CCN(Cc3ccccn3)C[C@@H]21`, the INHIBITION is reported as -14.7%.
The same measure for `Cc1cccc(-c2ccc(C(=O)NCC3CCCOC3)c(=O)[nH]2)c1` (stereo not drawn): -24.2%.
As for `CC(=O)Nc1nccn1Cc1ccccc1Cl`, the figure is 50.5%.
Regarding `Cc1ncncc1C(=O)N1CCCN(Cc2nccn2C(C)C)CC1`, the INHIBITION is reported as -49.5%.
Regarding `CN1CCN(Cc2cnn(-c3ccc(F)cc3)c2)[C@H]2CS(=O)(=O)C[C@H]21`, the INHIBITION amounted to 69.8%.
The same measure for `Cc1cc(N2CCC(c3ncc[nH]3)CC2)c2ccccc2n1`: 41.6%.
As for `CC(C)CC(=O)N1CCN(c2cc(N(C)C)cnn2)CC1`, the figure is 22.2%; as for `COC(=O)c1ccccc1NS(=O)(=O)c1c(C)nn(C)c1C`, -7.93%.
The same measure for `CSCc1cc(F)ccc1CNC(=O)N1CCOCC1`: 13.1%.
With `Fc1ccccc1Cn1c(C2CCNCC2)cc2cccnc21`, the INHIBITION turned out to be 52.55%.
In the case of `CNC(=O)C1Cn2ccnc2C2(CCN(Cc3cccs3)CC2)O1` (stereo not drawn), the INHIBITION was 46.2%.
Regarding `CN(CC(C)(CO)CO)C(=O)Nc1cc(F)cc(Cl)c1`, the INHIBITION is on record as -35.9%.
As to `Cc1nc(CC(=O)NS(=O)(=O)c2cccc3cnccc23)cs1`, the INHIBITION is recorded as 6.33%.
As for `Cc1ccc(Oc2ncccc2C(=O)N(C)CC2OCCO2)c(C)c1`, the figure is -17.2%; as for `CCn1c(N)nc2cc(C(=O)NCCCc3ccccn3)cnc21`, 11.8%.
As for `c1ccc(CCN2CCN(c3ccc4nncn4n3)CC2)cc1`, the figure is 60.9%; as for `Cc1ocnc1C(=O)N1CCN(CCOc2ccccc2)CC1`, 37.6%.
The same measure for `NC(=O)CSc1ccccc1NC(=O)C1CCCC1`: -53.6%; for `CN(CCc1ccncc1)C(=O)C1CSCN1C(=O)CC(C)(C)C` (stereo not drawn): -23.8%.
Consider `COc1ccc2c(c1)OCC(Cc1cnccc1N)C2` (stereo not drawn), for which the INHIBITION is on record as 29%.
Turning to `CCC1=N[C@@]2(CC[C@@H]3CN(C(=O)Nc4ccccc4)C[C@@H]32)C(=O)N1CC`, the INHIBITION was 8.67%.
The same measure for `CC(C)COC(C)C(=O)NCc1ccccc1` (stereo not drawn): -10.1%; for `COc1ccc2c(c1)C1(CCNCC1)CC2NC1CC1` (stereo not drawn): 94.6%.
As for `CC(C)c1nn(C)cc1CNCc1cccnc1N(C)C`, the figure is 14.7%; as for `Cn1cc(CN2CCCC(CCc3ccc(F)c(F)c3)C2)cn1` (stereo not drawn), 38.6%; as for `CC(CNC(=O)c1ccc(F)cc1I)N1CCCC1` (stereo not drawn), 55.8%.
The same measure for `O=C(N[C@@H]1CN(c2ncccn2)C[C@@H]2CCCO[C@@H]21)c1cnccn1`: 20.2%.
As to `O=S(=O)(c1cccs1)N1Cc2nc(COCC3CC3)oc2C1`, the INHIBITION came out at 30.3%.
As to `CCc1nc(CN(C)C2CCN(CCC(=O)N3CCCCC3)C2)no1` (stereo not drawn), the INHIBITION was found to be 36.1%.
As for `CC1(c2nccs2)CCN(C(=O)CCN2CCOCC2)CC1`, the figure is 23.3%; as for `O=C(NCCCc1nc(=O)[nH][nH]1)Nc1cccc(F)c1`, 48%; as for `COCc1nc2cc(NCc3nc(C)cs3)ccc2o1`, -17.6%.
The same measure for `COc1ccc(NC(=O)CN2CCS(=O)(=O)CC2)cn1`: -2.55%.
The same measure for `O=C(CCc1cscn1)N1CCCC(n2cncn2)C1` (stereo not drawn): 31.8%; for `CC(C)NC(=O)N1CC[C@@H](N(C)C)[C@@H]1Cc1ccncc1`: 28.2%; for `O=C([C@H]1CCCO1)N1CCCC2(COCCN(c3ccccc3)C2)C1` (stereo partly drawn): 66.3%.
`CC(C)CNC(=O)c1nc(COc2ccc3c(c2)OCO3)no1`: the INHIBITION turned out to be 57.7%.
With `O=C(CC1CCCO1)NS(=O)(=O)Cc1cc(-c2ccccc2)no1` (stereo not drawn), the INHIBITION stood at 25%.
As for `CC(C)NC(=O)NC[C@H]1OC[C@@H](NCc2ccncc2)[C@@H]1O`, the figure is -48.1%; as for `CCC(=O)N1CCOC(c2cc(Nc3nncs3)cc(C)n2)C1` (stereo not drawn), 41%; as for `CN1CCN(C(=O)NCCc2ccc(F)cc2)[C@H]2CS(=O)(=O)C[C@H]21`, 52.2%.
For `O=C1CCCC2=Nc3nonc3NC(c3cccc(F)c3F)C12` (stereo not drawn), the INHIBITION is 4.66%.
As for `COCC(=O)Nc1ccc2c(c1)C1(CCOCC1)CN2CCF`, the figure is -4.08%; as for `COCC[C@]1(O)CCN(Cc2ccccn2)C[C@H]1C`, 18.4%.
The same measure for `Cc1nonc1CN(C)Cc1nc(-c2cccc(F)c2F)oc1C`: 8.99%; for `CCN(CC)C(=O)CN1CCc2c(nc(C3CCNCC3)nc2NC)C1`: -3.94%; for `O=C(NCC1OCCc2cn(CC3CCOCC3)nc21)c1ccncc1` (stereo not drawn): 32.2%.
As for `Cc1ccc(CC2COc3ccccc3C2)c(N)n1` (stereo not drawn), the figure is -6.18%; as for `CN(Cc1nccn1CC(F)(F)F)C(=O)c1ccc(F)c(F)c1`, -17.4%; as for `O=C(CCC1CCCO1)NS(=O)(=O)c1ccc(Cl)cc1` (stereo not drawn), -11.4%.
As for `O=C(NCCc1ccccc1)C1CCN(C(=O)Cn2cncn2)C1` (stereo not drawn), the INHIBITION is on record as 3.48%.
As for `Cc1nc([C@@H]2C[C@H]3CN(Cc4ccc5c(c4)OCO5)C[C@H]3O2)no1`, the figure is 29.4%; as for `Cc1n[nH]c(C)c1CCC(=O)NCC1CCOc2ccccc2C1` (stereo not drawn), 49.9%; as for `Cc1oncc1C(=O)N[C@@H]1CN(Cc2ccco2)C[C@@H]2CCCO[C@@H]21`, 0.453%.
The same measure for `CN(C)[C@@H]1CCN(C(=O)Cc2cccs2)[C@H]1Cc1ccncc1`: 74.2%.
For `Cc1cccc(C)c1OCCCN1CCC(n2cncn2)CC1`, the INHIBITION is on record as -49.5%.
The same measure for `Cc1cnn(C2CN(Cc3nc(C(C)(C)C)no3)C2)c1`: 29.4%.
The same measure for `Cn1nc(C2CN(C(=O)c3cccnc3)C2)c2nccnc21`: 32.8%.
As for `COCCN1C[C@@H]2CN(Cc3cccc(C)n3)C[C@@H]2C1=O`, the INHIBITION was determined as 14.1%.
As for `CCOCCCNC(=O)c1cn(CC)nc1C`, the figure is 11.8%; as for `Cc1nc(NC2CCCC2)cc(C2CCN2C(=O)c2cnn(C)c2)n1` (stereo not drawn), 0.301%.
As for `Cc1cnn(CC2CCCN2C(=O)c2ccc(Cl)cc2F)c1` (stereo not drawn), the figure is 3.73%.
For `CN(C)[C@H]1CCCCN(C(=O)COCc2nc3cc(F)ccc3[nH]2)C1`, the INHIBITION amounted to 51.3%.
As to `Cc1ccc(C(C(=O)O)N2CCCN(Cc3ccccn3)CC2)c(F)c1` (stereo not drawn), the INHIBITION turned out to be -1.49%.
The same measure for `COc1ccc(S(=O)(=O)NCC(O)c2sccc2C)cc1Cl` (stereo not drawn): 51.7%; for `O=C(NCCC(=O)N1CCCCCCC1)c1ccoc1`: -18%.
In the case of `CC1N(CC2CC2)C(=O)COC12CCN(C(=O)c1ccno1)CC2` (stereo not drawn), the INHIBITION is on record as 11.3%.
As for `O=C(C[C@@H]1COC[C@H]2CN(C3CCC3)C[C@@H]12)NCc1cccnc1`, the INHIBITION amounted to 27.5%.
In the case of `COc1ccc(NC(C)=O)c(N2CCN(C(C)=O)CC2)n1`, the INHIBITION was 80.1%.
The same measure for `CN(C)S(=O)(=O)N1CCC(C(O)c2ccc(Cl)cc2)CC1` (stereo not drawn): -9.8%.
In the case of `CCCNC(=O)c1sc(Nc2ccc(Cl)cn2)nc1C`, the INHIBITION was -19.7%.
The same measure for `CCC(C)(C)NC(=O)C[S+]([O-])Cc1csc(C2CCCC2)n1` (stereo not drawn): 63.8%; for `Cc1noc([C@@H]2C[C@H]3CN(CC4CCOCC4)C[C@H]3O2)n1`: -7.7%.
Consider `O=C(c1ccccn1)C1CCCN(c2nccc(CCC(F)(F)F)n2)C1` (stereo not drawn), for which the INHIBITION turned out to be 35.1%.
`CC(CNC(=O)c1cc(Cl)ccc1I)N1CCCC1` (stereo not drawn): the INHIBITION was 30.5%.
On to `CC1(C)CN=C(N2CCN(CC3CCCCO3)CC2)S1` (stereo not drawn), for which the INHIBITION amounted to 27.6%.
As for `CCc1nncn1CCNC(=O)N1CCCC(Cc2nccn2C)C1` (stereo not drawn), the figure is 17.6%; as for `O=C([C@H]1C[C@@H]2CCN(c3cccc(F)c3)C[C@H]2O1)N1CCCC1`, 89.5%.
Take `CN1CC=C(c2noc(CCC(=O)N3CCCC3)n2)CC1`: the INHIBITION turned out to be 41.6%.
The same measure for `O=C(NCC(O)(c1ccco1)C1CC1)c1ccccc1F` (stereo not drawn): 9.79%; for `CCN(CC)c1ccc2ccc(C(=O)N(CCOC)CCOC)cn12`: 46.7%; for `Cc1nnc2ccc(N3CCN(Cc4nccn4C)CC3)nn12`: 43.4%.
As for `O=c1cc(N2CCCC2)cnn1CCc1cccc(F)c1`, the figure is 52.6%; as for `O=C(c1ccco1)N1CCO[C@@H]2CN(c3ccccc3)CC[C@@H]2C1`, 84.7%; as for `CN(CCc1noc(C2CC2)n1)C(=O)C1(N2CCCC2)CCCC1`, 10.7%.
As for `Fc1cccc(CN2CCC(c3cc4ncccc4cn3)CC2)c1F`, the INHIBITION turned out to be 52.7%.
On to `O=C1CSC(c2ccc3c(c2)OCO3)c2cnn(C3CCCCC3)c2N1` (stereo not drawn), for which the INHIBITION is given as 38.9%.
For the compound `Cc1nn(C)c(Cl)c1C1CCCN1C(=O)c1ccncc1` (stereo not drawn), the INHIBITION turned out to be 38.5%.
For the compound `Cc1ccc(CN2C[C@@H]3[C@@H](C(=O)N4CCCC4)CCS(=O)(=O)[C@@H]3C2)cc1`, the INHIBITION is -10.9%.
The same measure for `CC(C)c1nnc2n1CCN(CCC(=O)N1CCc3ccccc31)C2`: 13.7%.
Take `COc1ccc(CN2C[C@H]3CC[C@@H](C2)N(S(=O)(=O)C2CC2)C3)cc1`: the INHIBITION came out at 4.52%.
As for `Cc1nnc(CN(C)C2CCN(Cc3nc4ccccc4n3C)C2)o1` (stereo not drawn), the figure is -25.8%; as for `O=C(c1ccon1)N1CCCC(n2cncn2)C1` (stereo not drawn), 9.82%.
As for `C1CCC(c2nn3c(C4CCCO4)nnc3s2)C1` (stereo not drawn), the figure is 1.24%; as for `CC(C)(O)CN1CCN(C(=O)c2cnn(-c3ccccc3F)c2)CC1`, 58.5%; as for `Cc1nc[nH]c1CN1C[C@H]2CC[C@@H](C1)N(C(=O)c1cnn(C)c1)C2`, 10.7%.
For the compound `Cn1cc(C(=O)OCC(N)=O)c(-c2ccc(F)cc2F)n1`, the INHIBITION is 58.6%.
The same measure for `Cc1nn(C)c(C)c1NC(=O)CN1CCCC1c1c(C)nn(C)c1C` (stereo not drawn): 28.8%; for `CCS(=O)(=O)N1CCO[C@H]2[C@H](OCCCn3cccn3)CC[C@@H]21`: -0.182%; for `O=S1(=O)C[C@@H]2[C@H](C1)N(Cc1cc(Cl)cc(Cl)c1)CCN2CCO`: 30.7%.
Turning to `COc1ccc(-c2noc(CN3CC(n4cc(C)cn4)C3)n2)cc1`, the INHIBITION is recorded as 89.5%.
The same measure for `CCN(CCC1CCN(C(=O)NCc2nncn2CC)CC1)CC1CC1`: -38.2%.
The same measure for `O=C(c1ccccn1)N1CCC2(COc3ncccc3S(=O)(=O)N2)C1` (stereo not drawn): 67.3%; for `O=C(Nc1cc2c(cc1Br)OCCO2)NC1CCS(=O)(=O)C1` (stereo not drawn): 11.8%.
As for `Cc1cc(C)c(CNC(=O)NC(C)c2ccc3c(c2)CCC3)c(=O)[nH]1` (stereo not drawn), the figure is 48.2%; as for `Cn1c(-c2cc3n(n2)CCCN(CC(=O)O)C3)nc2ccccc21`, 57.1%; as for `COc1ccc(C2CCCN2Cc2nnnn2C2CC2)cc1OC` (stereo not drawn), 19.7%.
